Compounds without any hit were thinned out: in the full panel of roughly 83,000, 20% have a hit.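 Cells were grown in 96-well plates and exposed to the test compound at a single concentration for 48 hours; results are reported as percent growth, with values below 10 considered active.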 The source made the active and inactive calls.

The first experiment concerns HCC-2998 colon. The experiment is described as follows: NCI-60 one-dose screen, 48 h (100 = growth as untreated, 0 = no growth, -100 = all killed). As to conditions: 10 µM unless noted.
With `COc1ccc2c(c1)C(=O)/C(=C/c1ccc(OCC(=O)Nc3nccs3)cc1)O2`, the growth is 113% (inactive).

Take `CN1C(=O)N(C)C2C1NN=c1s/c(=C\c3ccccc3)c(=O)n12` (stereo unspecified): the growth is 82.5% (inactive). Consider `Cn1ccc2c(c1=O)C(=O)c1nccc3c1c-2nc1ccccc13`, for which the growth was -96.2% (active). Consider `Cc1ccc(Cl)c(NS(=O)(=O)c2ccc(-c3cnc(C4CC4)o3)cc2)c1`, for which the growth was 26.8% (inactive). As for `Cn1cc(-c2csc(-c3cccc(F)c3)n2)c2cccnc21`, the growth is -84.6% [100 µM] (active). `CC(C)Sc1nc(NNC(N)=S)c(C#N)c(-c2ccc(F)cc2)n1`: the growth was 101% (inactive). The same measure, in the same setting: the figure for `Cc1c(C(=O)OC(=NC2CCCCC2)NC2CCCCC2)sc2c1c(=O)nc1c(C#N)n[nH]n12` is 100% (inactive). Consider `C=C(C)[C@@H]1CC[C@]2(C(=O)NC3CCCCC3)CC[C@]3(C)[C@H](CC[C@@H]4[C@@]5(C)CCC(=O)C(C)(C)[C@@H]5CC[C@]43C)[C@@H]12`, for which the growth is 107% (inactive). Turning to `Clc1cccc(Cl)c1C(Nc1nc2ccccc2s1)Nc1nc2ccccc2s1`, the growth is 117% (inactive).

Take `Cc1cc[c-]cc1.Fc1c[c-]c(-c2ccccn2)c(F)c1.[Pt+2].c1ccc(P(C[PH+](c2ccccc2)c2ccccc2)c2ccccc2)cc1`: the growth is 33.1% (inactive).

As for `O=C(O)c1ccc2c(c1)CCC2`, the growth is 115% (inactive). In the case of `C[C@H]1[C@H]2[C@H]3CC[C@@H]4[C@@]5(C)C/C(=C/c6ccco6)C(=O)C(C)(C)[C@@H]5CC[C@@]4(C)[C@]3(C)CC[C@]23CO[C@]1(C)[C@@H](C(=O)/C=C\c1ccco1)C3`, the growth was 108% (inactive). The same measure, in the same setting: the figure for `CCOC(=O)c1ccc(N2NC(=O)/C(=C/c3ccc([N+](=O)[O-])o3)C2=O)cc1` is 103% (inactive); for `COc1ccc(-c2cc(-c3ccc(Nc4nc(Nc5ccc(Cl)cc5)nc(Nc5ccc(Cl)cc5)n4)cc3)nc(N)c2C#N)cc1` it is -8.77% (active); for `O=C1/C(=C/c2ccc(F)cc2)C=C(c2ccccc2)N1CCc1ccccc1` it is 85% (inactive). For `O=c1c2c3c(sc2n2c(-c4cn(-c5ccccc5)nc4-c4ccc(Cl)cc4)nnc2n1Cc1ccccc1)CCCC3`, the growth is 99.1% (inactive). In the case of `COC(=O)c1c2c(c[n+]([O-])c1C)C(=O)C=CC2=O`, the growth was 88.1% (inactive). Same read-out and setting: the result for `Cc1ccc(-n2c(-c3ccccc3)c(-c3ccccc3)c3c(SCC(=O)n4[nH]c(N)cc4=O)ncnc32)cc1` reads 113% (inactive); that for `COc1cc(CCC[P+](c2ccccc2)(c2ccccc2)c2ccccc2)cc2c1OCO2`, 24.3% (inactive). `COc1cccc(-c2nc3sccn3c2-c2ccnc(NCCNS(=O)(=O)c3cccc(Cl)c3)c2)c1`: the growth is 64.2% (inactive). In the case of `CC1=C([Se]CC(OC(=O)[C@@H](CO)NC(=O)OC(C)(C)C)C(=O)NC(C)(C)C)C(=O)c2ccccc2C1=O` (stereo partly specified), the growth is -89.9% (active).

For `Cc1ccc(Cc2cnc(NC(=O)c3ccc4noc(-c5ccccc5)c4c3)s2)cc1`, the growth is 99.7% (inactive).

With `CC/C=C1/C(=O)C=C[C@@H]1C/C=C\CCCC(=O)O`, the growth was 95.1% (inactive).

On to `CC(=O)c1nc(Nc2ccc(C)cc2)sc1C`, for which the growth was 101% (inactive). Take `CC(=O)O[C@]1(C(C)=O)CCC2C3C[C@H](C)C4=CC(=O)CC[C@]4(C)C3CC[C@@]21C` (stereo partly specified): the growth is 106% (inactive). With `CC(=O)N1N=C(c2ccc(Nc3nc(Nc4ccc(F)cc4)nc(Nc4ccc(F)cc4)n3)cc2)CC1c1cccc([N+](=O)[O-])c1` (stereo unspecified), the growth was 54% (inactive). As for `Cc1occc1-c1n[nH]c(=S)n1N1C(=O)CSC1=S`, the growth was 112% (inactive). For `COc1cccc(-c2nn(-c3ccccc3)cc2-c2ccnc(NCCCNC(=O)c3ccccc3)c2)c1`, the growth is 52.3% (inactive). Turning to `COc1cc(/C=N/Nc2ncc(-c3cc4cc5c(cc4o3)OCO5)s2)cc(OC)c1OC`, the growth was 82.1% (inactive). Turning to `O=C(Nc1ccccc1Cl)Oc1ccc(-c2ccccc2)cc1`, the growth is 119% (inactive). On the same count and under the same terms, the figure for `COc1nc(N(C)O)nc(N(C)O)n1` is 9.13% (active). Consider `CCN1CCN(c2nc(C)cc(NCc3cc(Nc4ccnc5cc(Cl)ccc45)ccc3F)n2)CC1`, for which the growth was -34.9% (active).

Turning to `CCN(CC)c1nc(SCC(=O)Nc2nc3ccc(C)cc3s2)nc(-c2ccccc2)c1C#N`, the growth was 110% (inactive). Regarding `Cn1c(-c2c(N)n(Cc3cccnc3)c3nc(C#N)c(C#N)nc23)nc2ccccc21`, the growth was 100% (inactive).

Another experiment concerns KM12 colon. The description is as above. Particulars: 10 µM unless noted.
Take `Cc1c(C(=O)OC(=NC2CCCCC2)NC2CCCCC2)sc2c1c(=O)nc1c(C#N)n[nH]n12`: the growth is 110% (inactive). Regarding `O=C(O)c1ccc2c(c1)CCC2`, the growth was 113% (inactive). As for `COC(=O)c1c2c(c[n+]([O-])c1C)C(=O)C=CC2=O`, the growth was 98.7% (inactive). Consider `COc1cc(CCC[P+](c2ccccc2)(c2ccccc2)c2ccccc2)cc2c1OCO2`, for which the growth was 10.7% (inactive).

In the case of `COc1cccc(-c2nc3sccn3c2-c2ccnc(NCCNS(=O)(=O)c3cccc(Cl)c3)c2)c1`, the growth was 42.8% (inactive).

For the compound `CC1=C([Se]CC(OC(=O)[C@@H](CO)NC(=O)OC(C)(C)C)C(=O)NC(C)(C)C)C(=O)c2ccccc2C1=O` (stereo partly specified), the growth was -77.7% (active). Same read-out and setting: the figure for `CC/C=C1/C(=O)C=C[C@@H]1C/C=C\CCCC(=O)O` is 63.4% (inactive).

The values are drawn from PubChem BioAssay (NCI).
